Fluorescence slope data for 16 compounds are collected here from PubChem BioAssay.

A number with no mark means an inactive call.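 The calls were made as follows: active = fluorescence slope higher than the sample average by over 3 SD (cut at about -0.22 in these data, passing the limit was not always enough); inactive = the rest.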

The target in this assay is Voltage-gated potassium channel subunit beta-2 (Rattus norvegicus) (UniProt P62483). The experiment in a line: KvBeta enzyme negative modulators, primary screen, biochemical, NADPH fluorescence (AID 622).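 Also: slope of raw intensity against log time taken from 70 to 1610 s.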 Conditions: recombinant KvBeta, 4-cyanobenzaldehyde reduction, at 10 µM, hits give high values.
Voltage-gated potassium channel subunit beta-2 (Rattus norvegicus), sequence (P62483 whole entry, looked up): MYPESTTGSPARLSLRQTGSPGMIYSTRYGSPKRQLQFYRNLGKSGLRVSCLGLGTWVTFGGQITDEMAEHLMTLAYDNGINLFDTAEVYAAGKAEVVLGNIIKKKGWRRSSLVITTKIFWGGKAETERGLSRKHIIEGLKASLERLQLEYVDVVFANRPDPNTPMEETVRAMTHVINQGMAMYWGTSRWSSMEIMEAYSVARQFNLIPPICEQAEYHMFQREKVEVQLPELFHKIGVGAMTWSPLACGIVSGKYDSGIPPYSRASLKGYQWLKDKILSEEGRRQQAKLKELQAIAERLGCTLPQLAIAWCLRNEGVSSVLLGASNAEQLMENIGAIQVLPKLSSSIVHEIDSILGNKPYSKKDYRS
`Cn1c(SCc2cccc3ccccc23)nnc1-c1ccco1`: the fluorescence slope is -0.545.

With `COc1ccc(CC(=O)OCC(=O)NC(=O)NC2CCCCC2)cc1`, the fluorescence slope is -0.509.

As to `CCn1c(C)nc2cc(C(=O)OC(C(F)(F)C(F)F)C(F)(F)C(F)F)ccc21`, the fluorescence slope is -0.557.

As to `CCCn1c2c(c(O)c(C(=O)NC)c1=O)CCCC2`, the fluorescence slope is -0.566.

Regarding `COCCNC(=O)CN(C)S(=O)(=O)c1ccc2c(c1)OCCO2`, the fluorescence slope was -0.527.

For `O=C(CN1C(=O)CC(c2ccco2)Sc2ccccc21)Nc1ccc2c(c1)OCCO2` (stereo unspecified), the fluorescence slope is -0.459.

For the compound `COc1ccc2c(c1)CCc1c(C(=O)NCc3cccnc3)noc1-2`, the fluorescence slope was -0.462.

As to `OCc1nc(CO)n(Cc2ccccc2)n1`, the fluorescence slope is -0.501.

With `CC(=O)Nc1ccc(NC(=O)c2ccccc2N(C)S(C)(=O)=O)cc1`, the fluorescence slope is -0.462.

As to `Cc1noc(NS(=O)(=O)c2ccc(NC(=O)CCC3CCCC3)cc2)c1C`, the fluorescence slope was -0.557.

For the compound `CCCNC(=O)c1c(N)n(-c2cc(OC)cc(OC)c2)c2nc3ccccc3nc12`, the fluorescence slope is -0.367.

For `Cc1ccc(CN2C(=O)CCC2C(=O)NCC2CCCO2)cc1` (stereo unspecified), the fluorescence slope was -0.556.

Take `COc1ccc(CC(NC(C)=O)C(=O)NC2CCN(c3nc(C)cc(C)c3C#N)CC2)c(OC)c1` (stereo unspecified): the fluorescence slope is -0.341.

As for `CC1(C)CC(=O)c2c(O)cc(O)cc2O1`, the fluorescence slope is -0.482.

Regarding `COc1ccc(C2C(C#N)=C(C)NC3=C2C(=O)CC(C)(C)C3)c(OC)c1` (stereo unspecified), the fluorescence slope was -0.463.

For `CC(C(=O)OCn1nnc2ccccc2c1=O)N1C(=O)c2ccccc2C1=O` (stereo unspecified), the fluorescence slope was -0.62.
